The values below come from PubChem BioAssay AID1508625 (Wald Lab, School of Medicine, Case Western Reserve …, 2021).

This experiment is described as follows: enhancers of NK cell killing of ovarian tumor cells, primary screen, imaging, OVCAR3, primary NK cells, calcein-AM imaging (AID 1508625).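 Further: compound given to NK cells 16 h before adding targets at 1.5 to 1 ratio.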 As to conditions: OVCAR3 lysis by primary NK cells, at 5 µM; z-score: measured here: robust Z-score, single-point normalisation.

With `COc1ccc(-c2coc3c(C)c4oc(=O)c5c(c4cc23)CCC5)cc1`, the corrected activity, negative = more killing was -3.7% and the z-score was -1.1.

For the compound `COc1ccc(C=Nc2ccc(C(N)=O)cc2)cc1`, the corrected activity, negative = more killing is -2.24% and the z-score is -0.885.

`Cc1cc(N2CCN(C(=O)c3cccc(F)c3F)CC2)c(F)cc1[N+](=O)[O-]`: the corrected activity, negative = more killing is -4.4% and the z-score is -1.92.

Turning to `Cc1ccc(OCCCN2CCNCC2)c([N+](=O)[O-])c1`, the corrected activity, negative = more killing was -1.55% and the z-score is -0.864.

For the compound `CCCCOc1ccccc1C1NC(=O)NC(C)=C1C(=O)OCC(F)(F)F` (stereo not given), the corrected activity, negative = more killing is -3.61% and the z-score is -1.36.
